According to PMC4336329 (PLoS ONE, 2015):
Hit rate of the full screen: of about 310,000 compounds, about 14,000 (4.5%) showed an effect of 50% or more. Effects have a minus sign here. The sample as a whole holds a higher share of strong results than the screen did.

Target: human ether-à-go-go-related gene (hERG) potassium channel (human, UniProt Q12809)
Assay: primary screen, population patch clamp on CHO cells stably expressing hERG; higher = less effect of the substance
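Note: peak tail current of the secondary pulse compared with the same well before compound.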

Chain of human ether-à-go-go-related gene (hERG) potassium channel (Q12809 whole entry, looked up): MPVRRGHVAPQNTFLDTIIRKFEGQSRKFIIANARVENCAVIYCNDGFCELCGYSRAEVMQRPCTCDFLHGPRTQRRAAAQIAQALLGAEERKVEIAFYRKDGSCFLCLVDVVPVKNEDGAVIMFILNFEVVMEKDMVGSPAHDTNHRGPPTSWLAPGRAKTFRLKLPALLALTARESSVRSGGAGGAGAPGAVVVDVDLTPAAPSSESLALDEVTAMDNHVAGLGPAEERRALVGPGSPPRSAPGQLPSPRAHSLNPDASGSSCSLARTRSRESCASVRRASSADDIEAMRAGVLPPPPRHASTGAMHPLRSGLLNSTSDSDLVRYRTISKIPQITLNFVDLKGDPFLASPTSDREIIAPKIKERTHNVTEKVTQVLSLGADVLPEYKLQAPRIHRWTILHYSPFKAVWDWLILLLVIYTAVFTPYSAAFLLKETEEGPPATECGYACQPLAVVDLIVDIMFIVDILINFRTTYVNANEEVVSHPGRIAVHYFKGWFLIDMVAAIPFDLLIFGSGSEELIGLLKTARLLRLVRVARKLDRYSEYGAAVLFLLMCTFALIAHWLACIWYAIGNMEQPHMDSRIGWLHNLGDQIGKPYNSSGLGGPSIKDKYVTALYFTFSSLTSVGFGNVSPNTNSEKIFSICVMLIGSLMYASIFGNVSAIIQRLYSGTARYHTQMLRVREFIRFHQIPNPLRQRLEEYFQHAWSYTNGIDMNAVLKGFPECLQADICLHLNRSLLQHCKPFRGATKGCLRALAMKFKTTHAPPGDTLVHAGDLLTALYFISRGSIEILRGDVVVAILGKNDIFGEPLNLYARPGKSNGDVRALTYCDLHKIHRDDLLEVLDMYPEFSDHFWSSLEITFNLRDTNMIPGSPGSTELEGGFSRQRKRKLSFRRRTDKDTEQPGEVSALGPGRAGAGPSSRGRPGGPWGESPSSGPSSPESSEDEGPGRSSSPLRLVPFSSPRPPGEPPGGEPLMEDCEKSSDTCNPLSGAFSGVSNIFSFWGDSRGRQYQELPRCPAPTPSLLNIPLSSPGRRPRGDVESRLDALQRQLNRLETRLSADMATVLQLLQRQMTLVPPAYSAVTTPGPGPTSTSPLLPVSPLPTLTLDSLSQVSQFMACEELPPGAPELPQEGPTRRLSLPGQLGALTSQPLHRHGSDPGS

Row | Structure (SMILES) | hERG current change (%, negative = inhibition) at 10uM
1 | Cc1c(C(=O)N2CCOCC2)oc2ccccc12 | 5.05%
2 | CCOC(=O)CSc1nnc(-c2ccco2)n1-c1ccc(C)cc1 | -61.9%
3 | Cc1ccc(C(=O)NC(=S)Nc2ccccc2C(F)(F)F)cc1 | 16.3%
4 | Cc1nc2ccccc2c(=O)n1/N=C/c1ccc(O)cc1O | 10.4%
5 | CCOc1cccc(C2C(C(=O)c3ccc(C)o3)=C(O)C(=O)N2c2nccs2)c1 (centres unmarked) | 0.752%
6 | O=C(NCC(c1ccco1)N1CCc2ccccc2C1)c1ccccc1 (centres unmarked) | -19%
7 | NC(=O)C1CCN(C(=O)c2ccc(F)c(S(=O)(=O)N3CCOCC3)c2)CC1 | -0.931%
8 | Cn1c(Cc2cccc3ccccc23)nnc1SCC(=O)N1CCN(c2cccc(Cl)c2)CC1 | -25.7%
9 | Cc1ccc(-n2c(N)c(C(=O)NCc3cccnc3)sc2=S)cc1 | 23.5%
10 | COCCn1nnnc1C(c1ccc(Cl)cc1)N1CCSCC1.Cl (centres unmarked) | -51.9%
11 | CCS(=O)(=O)N1CCN(Cc2ccncc2)CC1.O=C(O)C(=O)O | 13.2%
12 | COc1cc2ncnc(NCc3ccc(C)o3)c2cc1OC | -11.5%
13 | C=CCSc1nc(N)cc(=O)[nH]1 | 0.914%
14 | O=C(Cn1nnc(-c2ccccc2)n1)NNC(=O)c1cccc([N+](=O)[O-])c1 | 26.3%
15 | Cc1ccc(S(=O)(=O)N(CC(=O)NCc2cccnc2)c2ccc(F)cc2)cc1 | -61.2%
16 | COC(=O)c1ccc(/C=N/NC(=O)CC(=O)NCC(C)C)cc1 | 20.5%
17 | CC1CCN(CC(O)COc2ccc(-c3ccccc3)cc2)CC1.Cl (centres unmarked) | -81%
18 | CCOC(=O)C1(Cc2cccc(OC)c2)CCN(CC2CC=CCC2)CC1 (centres unmarked) | -71.7%
19 | CC(=O)c1ccc2c3c(cccc13)CC2 | 2.96%
20 | N#Cc1ccc2c(c1)nnn2-c1ccccc1 | 1.85%
21 | Cc1ccc(/C(O)=C2/C(=O)C(=O)N(c3ccccn3)C2c2ccc([N+](=O)[O-])cc2)cc1 (centres unmarked) | 8.83%
22 | CC1CCCN(CC(=O)N2c3ccccc3Sc3ccccc32)C1 (centres unmarked) | 1.98%

Row | Structure (SMILES) | hERG current change (%, negative = inhibition) at 10uM
23 | OCC1(Cc2cccc(Cl)c2)CCCN(Cc2ccc3cc(F)ccc3n2)C1 (centres unmarked) | -23.8%
24 | Cc1ccc(C(=O)c2coc3ccc(O)c(Cl)c23)cc1 | -26.5%
25 | CC(C)Cc1nnc(NC(=O)CCC(=O)NC2CCCCCC2)s1 | -48.6%
26 | CC(C)C(NC(=O)CN(c1cccc(F)c1)S(C)(=O)=O)C(C)C | 1.21%
27 | CN(C)c1nc(SCC#N)nc(N(C)C)n1 | -3.57%
28 | O=C(Nc1ccc(S(=O)(=O)N2CCOCC2)cc1)c1ccc(F)cc1 | -6.51%
29 | CCOC(=O)N1CCN(S(=O)(=O)c2ccc3c(c2)oc(=O)n3C)CC1 | -0.295%
30 | Cc1ccc(-c2csc(NC(=O)CSc3nc(C)cc(=O)[nH]3)n2)cc1 | 1.07%
31 | O=C(NCCc1ccccc1)C1CCN(C(=O)c2ccc(F)cc2)CC1 | -2.25%
32 | CN(CC(=O)Nc1c(Cl)cccc1Cl)C(=O)CC1OC(=O)c2ccccc21 (centres unmarked) | -2.8%
33 | Cc1ccc(-n2c(=O)[nH]cc(C(=O)Nc3ccc4c(c3)OCCO4)c2=O)cc1 | 18.3%
34 | COCCn1c(SCC(=O)N2CCN(c3ccccc3)CC2)nc2c(c1=O)SC(C)C2 (centres unmarked) | -58.8%
35 | O=C(CN1CCN(C(=O)CNC(=O)c2ccc3c(c2)OCO3)CC1)Nc1ccccc1Cl | -49.3%
36 | Cc1ccc(S(=O)(=O)N2CCN(C(=O)c3ccccn3)CC2)cc1 | 9.2%
37 | Cc1ccc(/C=N/NC(=O)CN2CCN(Cc3ccccc3Cl)CC2)o1 | -23.5%
38 | O=Cc1c(NCc2ccccc2F)c2ccccc2[nH]c1=O | 13.8%
39 | COc1cc(C(=O)OC(C)C(=O)Nc2ccc3c(c2)OCO3)ccc1OCc1c(C)noc1C (centres unmarked) | 15.8%
40 | CCOCC(O)CSCc1ccc(Cl)cc1 (centres unmarked) | 1.1%
41 | CCOC(=O)CSc1ncc(-c2ccc([N+](=O)[O-])cc2)[nH]1 | -61%
42 | O=C(NCc1ccccc1)C1=C[C@H](C2CCCCC2)C[C@H](OCCCCO)O1 | -3.07%
43 | O=C(CN1N=C(c2ccc(Cl)cc2)CCC1=O)NCCN1CCc2ccccc2C1 | -51.4%
44 | CCN(CC)CC(O)c1ccc(C2CCCC2)cc1.Cl (centres unmarked) | -63%

Row | Structure (SMILES) | hERG current change (%, negative = inhibition) at 10uM
45 | N/C(=N/OCC(=O)Nc1cccc2ccccc12)c1nonc1N | -14%
46 | O=C(CSc1nnc(-c2ccco2)n1Cc1ccco1)NCc1cccs1 | -33.1%
47 | N#Cc1ccc(C23CC4(C2)[C@H](CN(CC2CCCCC2)[C@@H]4c2ccccc2)C3c2ccccc2)cc1 (some centres unmarked) | -13.6%
48 | Cc1cccc(NS(=O)(=O)c2ccc(C)c(C(=O)NCC(c3ccccc3)N(C)C)c2)c1 (centres unmarked) | -14.2%
49 | O=C(CCN1CCCCCC1)Nc1ccc2c(c1)OCCO2.O=C(O)C(=O)O | -1.98%
50 | COc1cc(C(=O)Nc2ccc3nc(N4CCN(C)CC4)cc(C)c3c2)cc(OC)c1OC | -38.7%
51 | O=C(Nc1ccc(S(=O)(=O)NCc2ccco2)cc1)c1ccc(F)cc1 | -4.23%
52 | Cc1ccc(NC(=O)CSc2nc(=O)n(CCN3CCOCC3)c3c2CCCC3)cc1 | -27.5%
53 | Cc1ccc(/C=C(\NC(=O)c2ccccc2)C(=O)OCc2ccccc2)cc1 | 10.3%
54 | CCOC(=O)C1(CCc2ccccc2)CCN(Cc2ccccn2)CC1 | -74.3%
55 | O=C(O)c1cccc(S(=O)(=O)N2CCCC(c3nc4c(nnn4Cc4ccc(F)cc4)c(=O)[nH]3)C2)c1 (centres unmarked) | -15.3%
56 | O=C(O)CSCC(=O)Nc1cccc(C(F)(F)F)c1 | -6.67%
57 | O=S1(=O)C=CC(Nc2cccc(Cl)c2)C1 (centres unmarked) | 16.7%
58 | COc1cc(CC(C#N)(CO)c2nc3ccccc3[nH]2)ccc1OC(F)F (centres unmarked) | -18.9%
59 | Cc1cccc(C)c1NC(=O)N1CCC(C(=O)c2ccc(F)cc2)CC1 | -22.6%
60 | O=C(NCCNc1ccc([N+](=O)[O-])cc1)c1ccco1 | -23.7%
61 | COc1ccc(N2CCN(S(=O)(=O)c3ccc4c(c3)N(C(C)=O)CCO4)CC2)cc1 | -18.4%
62 | Cc1ccc2[nH]c3c(c2c1)CN(C(=O)CN1CCN(Cc2ccc4c(c2)OCO4)CC1)CC3 | -54.8%
63 | CCCCCCNC(=O)c1c(O)c2ccccc2[nH]c1=O | 19.9%
64 | Cc1ccc(Cn2c(SCCN3CCOCC3)nc3c2c(=O)n(C)c(=O)n3C)cc1 | -28%
65 | CCOC(=O)C1(CCc2ccccc2)CCN(Cc2cccc3c2OCO3)CC1 | -75%
66 | CN1c2ccccc2C(O)=C(C(=S)Nc2ccccc2)S1(=O)=O | 22.7%

Row | Structure (SMILES) | hERG current change (%, negative = inhibition) at 10uM
67 | COc1ccc(NC(=O)c2sccc2-n2cccc2)cc1 | 3.64%
68 | CC(=O)N1CCN(Cc2nc3cc([N+](=O)[O-])ccc3n2C)CC1 | -4.94%
69 | COC(CNC(=O)C1CCCN1C(=O)OCc1ccccc1)OC (centres unmarked) | 5.41%
70 | O=C(O)CCn1c(-c2ccccc2)cc2c1CCCC2=O | 14.1%
71 | Cc1ccccc1C(=O)N1CCN(c2ccc(NC(=O)c3ccco3)cc2)CC1 | 5.43%
72 | O=C(O)CCCn1cc(NC(=O)c2ccco2)cn1 | 26.7%
73 | CCc1sc2nc(SCC(=O)Nc3cc(C)on3)n(-c3cccc(OC)c3)c(=O)c2c1C | 10.2%
74 | CCc1ccc2oc(-c3cc(N=Cc4cccc(OC)c4O)ccc3O)nc2c1 | 24.3%
75 | COCC(C)n1c(C)cc(C(=O)CN2C(=O)NC3(CCCCC3C)C2=O)c1C (centres unmarked) | -8.29%
76 | CC(C(=O)NC1CCCc2ccccc21)N1CCN(Cc2ccc3c(c2)OCO3)CC1 (centres unmarked) | -51.9%
77 | O=C(/C=C/c1ccccc1)Nc1ccc(CN2CCOCC2)cc1 | -62.5%
78 | CN1/C(=C\C(=O)c2cccc([N+](=O)[O-])c2)Sc2ccccc21 | 10.8%
79 | Cc1cc(Br)ccc1OCCCCNC(C)(C)C.O=C(O)C(=O)O | -53.9%
80 | CSc1nc2sc3c(c2c(=O)n1C)CCCC3 | -13.5%
81 | C=CCn1c(NC(=O)c2ccc(Br)o2)c(C(=O)OCC)sc1=S | 37%
82 | CCC(=O)Nc1ccc(Cl)c(NC(=O)c2ccc([N+](=O)[O-])cc2)c1 | -5.07%
83 | O=C(Nc1ccnn1C1CCN(CC(O)CO)CC1)C1CCCC1 (centres unmarked) | 11.4%
84 | O=C(NCc1cccnc1)c1ccc(Cl)c(S(=O)(=O)N2CCCCCC2)c1 | -36.2%
85 | O=C(/C=C/c1ccc([N+](=O)[O-])s1)N1CCCC1 | -52.9%
86 | CCCOc1ccc(C2=CSC3=NCCN23)cc1[N+](=O)[O-] | -73.6%
